PMP22 txn prim – modulates PMP22 transcription in S16 Schwann cells; S16 Pmp22-F2sN Schwann cells, FLuc/NLuc coincidence luminescence, 24 h; Potency, µM (series often up to 57.5 µM), for the others: top-dose activity change, negative = inhibition, hits mostly inhibitors; 43,000 tested, 2% active; active means clear falling dose curves in both reporters; inconclusive means both reporters move, but less clearly or upward; inactive means either reporter flat; the % is the NLuc reporter signal
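S16 Schwann cells carrying FLuc/NLuc coincidence reporter in the Pmp22 3' UTR treated with compound 24 h at 37C; FLuc then NLuc luminescence read sequentially by dual-luciferase reagents.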
p53null 32C tox – p53 null cell cytotoxicity, permissive temperature | Potency, µM (top dose mostly 46.1 µM), for inactives: top-dose activity change, negative = cytotoxicity, most hits filed as cytotoxic | 55,000 tested, 0.62% active | H1299-neo p53 null cells, ATP luminescence, 24 h, 32C | AID 903;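 further: 0% = DMSO only and -100% = full killing by 100 µM tamoxifen; nearly all actives have a fitted effect of over 55% in size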
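ATP-content luminescence in p53-null H1299-neo cells after 24 h compound exposure (up to 46 uM) at 32C permissive temperature; 0% and 100% killing set by DMSO and 100 uM tamoxifen; Hill-equation AC50.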
pS6 MEF inh – inhibitors of mTORC1 signaling in Tsc2-/- p53-/- MEF cells; Tsc2-/- p53-/- MEF, phospho-rpS6 immunofluorescence/PI, 24 h; 44,000 tested, 0.78% active; Potency, µM (doses to about 38.3 µM), for inactives: at the top dose activity change, negative = inhibition, most hits filed as inhibitors;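 further: plate controls were DMSO for no effect and rapamycin for full effect; nearly all actives have a fitted effect of over 50% in size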
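Tsc2-/-, p53-/- MEFs (empty-vector stable line) in DMEM + 10% FBS were treated with compounds 24 h at 37 degree Celsius, fixed, and immunostained for phospho-rpS6 (Alexa-488) with propidium iodide counterstain. Laser-scanning cytometry gave % positive cells, normalized against 7.5 nM rapamycin and DMSO.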
p53null 39C kill – kills p53 null cells at the nonpermissive temperature. H1299 p53-null (neo) cells, 39C, ATPlite viability, 24 h. Potency, µM (highest dose often 46.1 µM), without a hit: top-dose activity, negative = cell killing, most hits filed as cytotoxic. 55,000 tested, 0.97% active. AID 904;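 further: 0% = DMSO only and -100% = full killing by 100 µM tamoxifen; nearly all actives have a fitted effect of over 50% in size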
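Following overnight plating at 37C (600 cells/well), H1299-neo or H1299-p53A138V cells are dosed up to 46 uM. Incubation lasts 24 hr at 39C before ATP detection.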
S16 viability – cytotoxicity in S16 Pmp22-F2sN Schwann cells. 43,000 tested, 0.48% active. Potency, µM (highest dose often 57.5 µM), inactives show top-dose activity change, negative = cytotoxicity, hits mostly cytotoxic. S16 Pmp22-F2sN Schwann cells viability, CellTiter-Glo, 24 h; further: nearly all actives have a fitted effect of over 65% in size
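S16 Pmp22-F2sN Schwann cells (500-1,000/well) in phenol-red-free DMEM with 10% FBS received 23 nL compound by pin tool for 24 h at 37 °C. Viability was then read as CellTiter-Glo luminescence after 15 min at room temperature.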
The depositor's hits bear a star; ? = inconclusive; . = not tested or not shown. Shown are actives, neighbours in structure and some others; about 3.2% of the full set was active somewhere. Unless noted, the call rests on the fitted dose curve; in most records, active means well fitted curve in the direction sought with a large enough effect; inconclusive means small, poorly fitted or top-dose-only effect, or another doubt; inactive means no such curve, though single readings can be large; an effect the other way counts as inactive or inconclusive. Unless noted, on the % scale 0 is the no-effect control and ±100 the full control effect; potency means the concentration at half of the fitted maximal effect.

SMILES	PMP22 txn prim	p53null 32C tox	pS6 MEF inh	p53null 39C kill	S16 viability
COC(=O)c1c(NC(=O)c2ccc(S(=O)(=O)N3CCCCC3)cc2)sc2c1CCN(C)C2	?	-18%	4.1µM*	-1%	?
CCc1ccc(NC(=O)Nc2ccccc2OCc2cc(=O)n3ccccc3n2)cc1	?	?	3%	2µM*	0%
O=C(NCCc1nc2ccccc2n1Cc1ccc(Cl)cc1Cl)c1ccco1	?	0%	21µM*	?	5%
O=S(=O)(c1ccccc1)n1nc(-c2ccccc2)nc1NCc1ccc(Cl)cc1	-35%	9%	0%	-11%	3%
O=C(C1CC1)N1CCc2cc(Br)cc(S(=O)(=O)Nc3ccc(F)c(F)c3)c21	?	25µM*	0%	13µM*	?
CCCCCn1c(=O)[nH]c2cc(C(=O)NCc3ccc(Cl)cc3)ccc2c1=O	-1%	1%	5%	-9%	2%
O=S(=O)(NCC(c1cccs1)S(=O)(=O)c1ccccc1)c1ccc(F)c(C(F)(F)F)c1 (stereo unspecified)	?	0%	2%	17%	20µM*
CCOc1ccc2oc(=O)cc(CN3CCN(c4ccccc4)CC3)c2c1	?	5%	5%	10%	-24%
CC(C)(C)C(=O)Nc1ccc(-c2nc3ccccc3s2)cc1	-4%	0.5µM*	3%	0.63µM*	0%
COc1ccc(-c2nnc(SCc3cc(=O)c4cc(C)cc(C)c4[nH]3)n2C)cc1	14µM*	-5%	?	-12%	?
Cc1ccc(-c2[nH]c3ccccc3c2SCCNC(=O)c2ccc(S(=O)(=O)N(C)C)cc2)cc1	?	20%	-12%	4%	?
CS(=O)(=O)N(CC(=O)NCCc1ccccc1)c1cc(C(F)(F)F)ccc1Cl	16%	-5%	6.6µM*	11%	-2%
Cc1ccc(Nc2ncnc3c2nc2n3CCCC2)c(Br)c1	-4%	?	-1%	11µM*	-5%
Cc1cc(-c2ccc(S(=O)(=O)Nc3cccc(C)c3C)s2)on1	10µM*	-13%	?	?	?
O=S(=O)(c1ccccc1)n1nc(-c2ccc(Cl)cc2)nc1NCc1ccccc1	?	19%	15µM*	8%	?
COc1ccc(-c2nc(CN3CCC(C(=O)NCCCN4CCN(c5ccccc5F)CC4)CC3)c(C)o2)cc1OC	?	-18%	15µM*	-30%	?
CC(Sc1nc2c(c(=O)[nH]1)CCCC2)C(=O)Nc1cc(C(F)(F)F)ccc1Cl (stereo unspecified)	4%	5%	5%	-1%	-3%
CCc1ccc(Nc2nc3ccccc3c3nnc(C)n23)cc1	11%	-1%	0%	-12%	-9%
Cc1cc(C)c(NS(=O)(=O)c2ccc(-c3cnc(C4CC4)o3)cc2)c(C)c1	?	47%	?	?	0.79µM*
CCN(CC)c1ccc(NS(=O)(=O)c2ccc(-c3cnc(C4CC4)o3)cc2)c(C)c1	?	?	0%	48%	1.8µM*
CC(=O)c1ccc(NC(=O)c2ccc3c(c2)N(Cc2cccc(Cl)c2)C(=O)c2ccccc2S3(=O)=O)cc1	2%	?	-4%	-2%	10%
COc1ccc(CNC(=O)c2cc3cc(OC)ccc3oc2=O)cc1	-24%	5%	-24%	-6%	2%
CCCCCc1nn2cc(-c3ccccc3)nc2s1	-9%	10µM*	2%	16µM*	11%
CCCOc1ccc(CN(C(=O)c2cc(=O)c3ccc(C)cc3o2)C2CCS(=O)(=O)C2)cc1 (stereo unspecified)	?	-2%	-10%	6%	-11%
Cc1ccc(NC(=O)CSc2c3c(nc4ccccc24)CCCC3)cc1F	?	73%	-13%	22µM*	-18%
SMILES	PMP22 txn prim	p53null 32C tox	pS6 MEF inh	p53null 39C kill	S16 viability
Cc1c(Cl)ccc2sc(NC(=O)c3ccc(S(=O)(=O)N4CCCc5ccccc54)cc3)nc12	-17%	17%	15µM*	-10%	12%
Cc1[nH]n2c(=O)cc(-c3ccc(Cl)cc3)nc2c1-c1ccccc1	8.5µM*	.	?	.	10µM*
Cc1oc(-c2cccc(Cl)c2)nc1CN1CCC(C(=O)NCCCN2CCN(c3ccc(F)cc3)CC2)CC1	9.6µM*	0%	0%	0%	10µM*
Cc1ccccc1-c1noc(CSc2nc3ccccc3[nH]2)n1	-73%	11%	-1%	1%	-22%
Cc1ccc2sc(N(Cc3cccnc3)C(=O)CCS(=O)(=O)c3ccccc3)nc2c1C	?	-11%	-4%	5%	?
CC(C)c1ccc(-c2noc(SCC(=O)N3CCCCC3C)n2)cc1 (stereo unspecified)	?	?	-3%	?	-7%
COc1cccc(NC(=O)CSc2c3c(nc4ccccc24)CCCC3)c1	?	54%	?	-16%	?
COc1ccc2oc(=O)c(C(=O)Nc3cccc(C(=O)O)c3)cc2c1	9%	10µM*	1%	7.9µM*	5%
Cc1ccc(C)c(NC(=O)c2nc(S(=O)(=O)Cc3ccc(F)cc3)ncc2Cl)c1	7.6µM*	-1%	2.1µM*	?	?
Cc1cccc(NS(=O)(=O)c2ccc(Cl)c(C(=O)Nc3ccccc3C)c2)c1	-14%	20%	-2%	1%	16%
CC(C(=O)NCc1cccc(Br)c1)n1ncn2cccc2c1=O (stereo unspecified)	4%	?	0.58µM*	13µM*	0%
Cc1ccc2nc(-c3ccccc3F)c(Nc3ccc(Cl)cc3)n2c1	-37%	36%	-5%	20µM*	18%
COc1cccc(CNC(=O)CCc2c(C)c3cc4c(C)c(C)oc4cc3oc2=O)c1	-8%	5%	3%	13%	8%
COc1ccccc1NC(=O)Cn1c(=O)n(CCC(=O)NCC2CCCO2)c(=O)c2cc(OC)c(OC)cc21 (stereo unspecified)	-2%	5%	0%	-9%	-10%
Cc1cccc(N/C=C/C(=O)c2cccs2)c1C	.	14µM*	.	.	.
CCCOc1ccc(C(=O)Nc2ccc3oc(-c4ccc(N(C)C)cc4)nc3c2)cc1	-5%	1%	8%	18%	12%
COc1cc(C(=O)N(CCCN(C)C)c2nc3c(OC)cccc3s2)cc(OC)c1OC	?	1%	18µM*	-19%	-1%
CC1CCN(S(=O)(=O)c2ccc3c(c2)N(CC(=O)NC(C)C)C(=O)CO3)CC1	3%	-25%	-13%	29%	0%
